In publication PMC11062922 (Nature Chemical Biology, 2023) one finds potency estimated from few doses data, which are given here for 13 molecules.

Molecules are shown by their SMILES. Like-named read-outs stand apart in the source and are kept apart here.

Holding throughout (design): species or system human, MV4-11 + K-562 + COLO205 + SK-N-BE2 + OVCAR-8
The test system of assay [1] is MAPK10. The following applies: read-out: apparent Kd, n = 1.
Assay [2] has as its system MAPK11. The settings on record: read-out: apparent Kd, n = 1.
Assay [3] has as its system MAPK14. The settings on record: read-out: apparent Kd, n = 1.
In assay [4] the test system is MAPK8. The settings on record: read-out: apparent Kd, n = 1.
The test system of assay [5] is MAPK9. The settings on record: read-out: apparent Kd, n = 1.
Assay [6] concerns MAPKAPK2. The settings on record: read-out: apparent Kd, n = 1.
Assay [7] deals with NLK. The following applies: read-out: apparent Kd, n = 1.
Assay [8] concerns PIP4K2C. The following applies: read-out: apparent Kd, n = 1.
In assay [9] the test system is MAP2K5. The following applies: read-out: apparent Kd; compound concentrations:100 nM and 1000 nM (sheet 'Samples'); n = 1.
The test system of assay [10] is PBK. The settings on record: read-out: apparent Kd; compound concentrations:100 nM and 1000 nM (sheet 'Samples'); n = 1.
In assay [11] the test system is PTK6. The settings on record: read-out: apparent Kd; compound concentrations:100 nM and 1000 nM (sheet 'Samples'); n = 1.
Assay [12] concerns RIPK2. The settings on record: read-out: apparent Kd; compound concentrations:100 nM and 1000 nM (sheet 'Samples'); n = 1.
Assay [13] relates to RIPK3. The following applies: read-out: apparent Kd; compound concentrations:100 nM and 1000 nM (sheet 'Samples'); n = 1.
The test system of assay [14] is SIK2. The settings on record: read-out: apparent Kd; compound concentrations:100 nM and 1000 nM (sheet 'Samples'); n = 1.
For assay [15], the system named is STK26. The following applies: read-out: apparent Kd; compound concentrations: 100 nM and 1000 nM (sheet 'Samples'), CATDS: 0.44700655759470098; n = 1.
The test system of assay [16] is MAP3K12. The settings on record: read-out: apparent Kd; compound concentrations:100 nM and 1000 nM (sheet 'Samples'); n = 1.
Assay [17] deals with NUAK1. The following applies: read-out: apparent Kd; compound concentrations:100 nM and 1000 nM (sheet 'Samples'); n = 1.
Assay [18] relates to NUAK2. The following applies: read-out: apparent Kd; compound concentrations:100 nM and 1000 nM (sheet 'Samples'); n = 1.
Assay [19] relates to MARK4. The following applies: read-out: apparent Kd; compound concentrations: 100 nM and 1000 nM (sheet 'Samples'), CATDS: 0.22058260458437301; n = 1.
Assay [20] deals with PIK3CB. The following applies: read-out: apparent Kd; compound concentrations: 100 nM and 1000 nM (sheet 'Samples'), CATDS: 0.29379902166128602; n = 1.
The test system of assay [21] is RIOK2. The settings on record: read-out: apparent Kd; compound concentrations: 100 nM and 1000 nM (sheet 'Samples'), CATDS: 0.25235817930049498; n = 1.
The subject of assay [22] is JAK2. The following applies: read-out: apparent Kd; compound concentrations:100 nM and 1000 nM (sheet 'Samples'); n = 1.
The subject of assay [23] is PIM2. The settings on record: read-out: apparent Kd; compound concentrations:100 nM and 1000 nM (sheet 'Samples'); n = 1.
Setting [24] is: compound concentrations:100 nM and 1000 nM (sheet 'Samples').
Setting [25] is: compound concentrations: 100 nM and 1000 nM (sheet 'Samples'), CATDS: 1.

As for `CC(C)(O)Cn1c(=O)c(Oc2ccc(F)cc2F)cc2cnc(NC3CCOCC3)nc21` [RO5036558-000], the potency estimated from few doses is 0.0714 µM in assay [1] (compound concentrations: 100 nM and 1000 nM (sheet 'Samples'), CATDS: 0.17874550909650799); 1.37 µM in [2] (compound concentrations: 100 nM and 1000 nM (sheet 'Samples'), CATDS: 7.7724815915961296E-2); 0.0248 µM in assay [3] (compound concentrations: 100 nM and 1000 nM (sheet 'Samples'), CATDS: 0.32550592526208599); 0.578 µM in [4] (compound concentrations: 100 nM and 1000 nM (sheet 'Samples'), CATDS: 9.0808472598726403E-2); 0.127 µM in [5] (compound concentrations: 100 nM and 1000 nM (sheet 'Samples'), CATDS: 0.14012416738293099); 0.0404 µM in [6] (compound concentrations: 100 nM and 1000 nM (sheet 'Samples'), CATDS: 0.240899887861172). Moreover, the potency estimated from few doses in [7] (compound concentrations: 100 nM and 1000 nM (sheet 'Samples'), CATDS: 0.137200771005723) was 0.134 µM; in [8] (compound concentrations: 100 nM and 1000 nM (sheet 'Samples'), CATDS: 7.7645763885448402E-2) it was 1.38 µM.
For the molecule `Fc1ccc(Nc2nccc(-c3c(-c4ccc(Cl)cc4)nn4ncccc34)n2)cc1F` [GW829058X], the potency estimated from few doses in assay [1] (compound concentrations: 100 nM and 1000 nM (sheet 'Samples'), CATDS: 0.57984182911323701) is 0.726 µM; in assay [3] (compound concentrations: 100 nM and 1000 nM (sheet 'Samples'), CATDS: 0.43948476052302998), 1.28 µM.
Take `COCCNC(=O)c1ccc(-c2cc(C(=O)NC3CC3)cc(F)c2C)cc1` [GW868318X]: the potency estimated from few doses in assay [2] (setting [24]) was 0.108 µM; in assay [3] (compound concentrations: 100 nM and 1000 nM (sheet 'Samples'), CATDS: 0.55857087808569805), 0.0227 µM; in assay [6] (setting [24]), 0.0796 µM.
In the case of `CNC(=O)Oc1cc(C)c(/C=C/c2cncc(C(=O)NC)c2)c(C)c1` [GW432441X], the potency estimated from few doses in assay [9] was 0.231 µM; in assay [10] it was 1.68 µM; in assay [11], 0.0453 µM; in [12], 0.0281 µM; in assay [13] it was 0.399 µM; in assay [14], 1.32 µM.
As to `Nc1c(C(=O)c2cccc(OCCN3CCOCC3)c2)cnn1-c1ccc(F)cc1` [RO5301104-000], the potency estimated from few doses in assay [2] (setting [25]) was 0.701 µM.
Turning to `CN1CCN(CC#Cc2cccc(C(=O)c3cnn(-c4ccc(F)cc4)c3N)c2)CC1.Cl` [RO1154309-001], the potency estimated from few doses in assay [2] (compound concentrations: 100 nM and 1000 nM (sheet 'Samples'), CATDS: 0.56724832291410499) was 0.811 µM; in assay [15] it was 1.31 µM.
For `O=C(Nc1n[nH]c2nc(-c3ccccc3)c(Cl)cc12)C1CC1` [SB-734909], the potency estimated from few doses in [16] is 1.52 µM; in [2] (setting [24]), 1.94 µM; in assay [17], 1.98 µM; in assay [18] it was 1.35 µM.
Consider `CN1CCN(CCc2cccc(C(=O)c3cnn(-c4ccc(F)cc4)c3N)c2)CC1.Cl` [RO1160347-001], for which the potency estimated from few doses in assay [2] (setting [25]) was 1.33 µM.
In the case of `COC(=O)Nc1nc2ccc(Sc3ccc(NC(=O)Nc4cc(C(F)(F)F)ccc4F)cc3)cc2[nH]1.O=S(=O)(O)O` [GW607049C], the potency estimated from few doses is 1.55 µM in assay [1] (compound concentrations: 100 nM and 1000 nM (sheet 'Samples'), CATDS: 0.243888047714692); 1.93 µM in assay [19]; 1.09 µM in assay [20]; 1.44 µM in assay [21].
Consider `CC(=O)N[C@@H](Cc1ccc(OP(=O)(O)O)cc1)C(=O)N[C@H]1CCC(=O)N2CCC[C@@H](C(=O)NCc3ccccc3)N2C1=O` [RO0324253-000], for which the figures for the potency estimated from few doses in assay [22] and in assay [23] were 0.712 µM and 1.77 µM, respectively.
Turning to `CS(=O)(=O)CCCn1c(=O)c(Oc2ccc(F)cc2F)cc2cnc(NC3CCOCC3)nc21` [RO5033700-000], the potency estimated from few doses in assay [1] (setting [24]) was 0.0939 µM; in [2] (setting [24]), 0.63 µM; in assay [3] (setting [24]), 0.0077 µM; in [4] (setting [24]), 0.466 µM; in assay [5] (setting [24]), 0.11 µM; in assay [7] (setting [24]), 0.202 µM. The potency estimated from few doses in [8] (setting [24]) is 0.796 µM.
Turning to `CN(C)c1cc2c(Nc3ccc4c(cnn4Cc4ccccc4)c3)ncnc2cn1` [GW282974X], the potency estimated from few doses in [9] was 1.47 µM; in [12] it was 0.989 µM.
For `Cl.Cn1c(=O)c(Oc2ccc(F)cc2F)cc2cnc(NC(CO)CO)nc21` [RO3310123-001], the potency estimated from few doses in assay [1] (compound concentrations: 100 nM and 1000 nM (sheet 'Samples'), CATDS: 0.34863308961168299) was 1.5 µM; in [3] (compound concentrations: 100 nM and 1000 nM (sheet 'Samples'), CATDS: 0.88366158604644096) it was 0.106 µM.
